Test results: PubChem BioAssay (EPA / NIEHS)
Where “and” joins values, the source holds several entries; their conditions need not be identical. Identical values can stand only once. Inconclusive results are not listed. Where a structure was tested more than once in an assay, its records may differ in their call. Calls of active or inactive are those of the source. Rule for the calls, unless noted: active = hit-call score of the fitted dose curve at least 0.9, where 1 is the maximum; inactive = score below 0.9.

Assays:
[1] = BSK_LPS_SRB: Viability Assessment in the BioMAP Diversity Plus: LPS Assay (AID 2283079); conditions: primary human HUVEC with PBMC;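 note: total protein by sulforhodamine B absorbance as a cytotoxicity measure; measured one day after compound addition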
In short: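 SRB viability endpoint: cells fixed with 10% TCA, stained with 0.1% SRB, read at 560 nm, 24 h post-dose. HUVEC/PBMC co-culture; signal change in either direction scored relative to DMSO.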

[2] = read-out: Interleukin-1 alpha (IL1a), IL1A (gene 3552); assay: BSK_LPS_IL1a: BioMAP Diversity Plus: LPS Assay for Interleukin-1 alpha (IL1a) Biomarker Activity (AID 2283080); conditions: primary human HUVEC with PBMC; actives raise or lower the signal
In short: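 Readout is IL-1a level by ELISA, 24 h post-dose, fitted as gain or loss relative to DMSO. System: LPS-activated human primary co-culture of vascular endothelium and peripheral blood mononuclear cells, with parallel SRB total-protein cytotoxicity.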

[3] = read-out: Monocyte Chemoattractant Protein-1 (MCP1), CCL2 (gene 6347); assay: BSK_LPS_MCP1: BioMAP Diversity Plus: LPS Assay for Monocyte Chemoattractant Protein-1 (MCP1) Biomarker Activity (AID 2283081); conditions: primary human HUVEC with PBMC; actives raise or lower the signal;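 for AC50: secreted MCP-1 protein quantified by ELISA in culture supernatant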
In short: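 Secreted MCP-1 read by ELISA at 24 h post-dosing in an LPS-activated co-culture of endothelial cells with peripheral blood mononuclear cells. Fits run in both directions, DMSO as baseline; parallel SRB staining tracks overt cytotoxicity.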

[4] = BSK_LPS_PGE2: BioMAP Diversity Plus: LPS Assay for Prostaglandin E2 (PGE2) Biomarker Activity (AID 2283082); conditions: primary human HUVEC with PBMC; actives raise or lower the signal;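 for AC50: secreted prostaglandin E2 measured by ELISA in LPS-stimulated co-culture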
In short: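 HUVEC plus human PBMC co-culture stimulated with LPS; secreted PGE2 quantified by ELISA 24 h after chemical dosing. Activity fitted bidirectionally against DMSO baseline; parallel SRB staining (0.1% SRB after 10% TCA fixation, 560 nm) flags overt cytotoxicity.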

[5] = read-out: Macrophage colony-stimulating factor (MCSF), CSF1 (gene 1435); assay: BSK_LPS_MCSF: BioMAP Diversity Plus: LPS Assay for Macrophage colony-stimulating factor (MCSF) Biomarker Activity (AID 2283083); conditions: primary human HUVEC with PBMC; actives raise or lower the signal
In short: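 Bidirectional fitting against DMSO was applied to M-CSF levels read by ELISA at 24 h post-dose. The system pairs human umbilical vein endothelium with peripheral blood mononuclear cells; parallel SRB staining tracked cytotoxicity.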

[6] = read-out: Tissue Factor, F3 (gene 2152); assay: BSK_LPS_TissueFactor: BioMAP Diversity Plus: LPS Assay for Tissue Factor Biomarker Activity (AID 2283084); conditions: primary human HUVEC with PBMC; actives raise or lower the signal
In short: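 Compound was added to an endothelial cell/PBMC co-culture, and after 24 h tissue factor (CD142) was read by ELISA. Gain or loss of signal was fitted against a DMSO baseline, and parallel SRB staining (560 nm) tracked overt cytotoxicity.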

[7] = read-out: Tumor necrosis factor (Homo sapiens) (UniProt P01375); assay: BSK_LPS_TNFa: BioMAP Diversity Plus: LPS Assay for Tumour Necrosis Factor alpha (TNFa) Biomarker Activity (AID 2283085); conditions: primary human HUVEC with PBMC; actives raise or lower the signal
In short: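 Human umbilical vein endothelial cells co-cultured with PBMC and stimulated with LPS. TNFa was measured by ELISA 24 h after chemical dosing, fitted bidirectionally relative to DMSO.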

[8] = read-out: Vascular cell adhesion molecule 1 (VCAM1), VCAM1 (gene 7412); assay: BSK_LPS_VCAM1: BioMAP Diversity Plus: LPS Assay for Vascular cell adhesion molecule 1 (VCAM1) Biomarker Activity (AID 2283086); conditions: primary human HUVEC with PBMC; actives raise or lower the signal
In short: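 Human umbilical vein endothelial cells co-cultured with PBMC and stimulated with LPS; VCAM-1 measured by ELISA 24 h after dosing. Bidirectional curve fitting against DMSO baseline; cytotoxicity tracked in parallel by SRB total-protein staining.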

CD38, CD38 (gene 952) = assay: BSK_SAg_CD38: BioMAP Diversity Plus: SAg Assay for CD38 Biomarker Activity (AID 2283087); conditions: primary human HUVEC with PBMC; actives raise or lower the signal
In short: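 Human HUVEC plus PBMC co-culture stimulated with superantigen; CD38 measured by ELISA 24 h after chemical dosing. Fluorescence read-out, bidirectional fit against DMSO; cytotoxicity tracked in parallel by SRB and Alamar Blue.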

CD40, CD40 (gene 958) = assay: BSK_SAg_CD40: BioMAP Diversity Plus: SAg Assay for CD40 Biomarker Activity (AID 2283088); conditions: primary human HUVEC with PBMC; actives raise or lower the signal
In short: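 CD40 is measured by fluorescence ELISA in an endothelial/PBMC primary human co-culture at 24 h post-dose. Fitting is bidirectional, DMSO baseline. Parallel SRB staining (560 nm) flags cytotoxicity.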

CD69, CD69 (gene 969) = assay: BSK_SAg_CD69: BioMAP Diversity Plus: SAg Assay for CD69 Biomarker Activity (AID 2283089); conditions: primary human HUVEC with PBMC; actives raise or lower the signal;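 for AC50: cell surface CD69 protein quantified by ELISA with fluorescence detection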
In short: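 HUVEC co-cultured with PBMC were dosed with chemical, and CD69 was measured by ELISA with fluorescence read-out 24 h later. Bidirectional curve fitting used DMSO as negative control and activity baseline.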

[9] = read-out: E-selectin (Homo sapiens) (UniProt P16581); assay: BSK_SAg_Eselectin: BioMAP Diversity Plus: SAg Assay for Eselectin Biomarker Activity (AID 2283091); conditions: primary human HUVEC with PBMC; actives raise or lower the signal
In short: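 Cell-surface E-selectin is read by ELISA at 24 h in the SAg co-culture of HUVEC and PBMC. Curves are fitted in both directions relative to DMSO. Parallel SRB total-protein staining tracks overt toxicity.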

[10] = read-out: Monokine induced gamma interferon (MIG), CXCL9 (gene 4283); assay: BSK_SAg_MIG: BioMAP Diversity Plus: SAg Assay for Monokine induced gamma interferon (MIG) Biomarker Activity (AID 2283092); conditions: primary human HUVEC with PBMC; actives raise or lower the signal
In short: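 HUVEC plus human PBMC co-culture, chemicals dosed and MIG (CXCL9) quantified by ELISA at 24 h. Bidirectional curve fitting against DMSO as negative control and baseline, so both gain and loss of signal count as activity.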

[11] = BSK_SAg_PBMCCytotoxicity: PBMC Cytotoxicity Assessment in the BioMAP Diversity Plus: SAg Assay (AID 2283093); conditions: primary human HUVEC with PBMC;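 note: PBMC viability measured as Alamar Blue reduction fluorescence at 546/580 nm; fitted both ways against DMSO so a hit may be loss or gain of signal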;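 for AC50: PBMC superantigen activated with SEB plus TSST-1 one hour after compound addition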
In short: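 Human umbilical vein endothelial cells co-cultured with PBMC; PBMC (75,000/well) pre-treated with compound 1 h, then activated with SEB and TSST-1 (20 ng/mL final each) for 90 h. Alamar Blue added 6 h, fluorescence 546/580 nm; bidirectional fit versus DMSO.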

[12] = read-out: Interleukin-8 (IL8), CXCL8 (gene 3576); assay: BSK_SAg_IL8: BioMAP Diversity Plus: SAg Assay for Interleukin-8 (IL8) Biomarker Activity (AID 2283094); conditions: primary human HUVEC with PBMC; actives raise or lower the signal
In short: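 Human umbilical vein endothelial cells co-cultured with PBMC, stimulated with superantigen; IL-8 measured by ELISA 24 h after chemical dosing. Bidirectional fitting versus DMSO; SRB staining in parallel cultures tracks cytotoxicity.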

[13] = BSK_SAg_Proliferation: Cell Proliferation Assessment in the BioMAP Diversity Plus: SAg Assay (AID 2283095); conditions: primary human HUVEC with PBMC
In short: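 Human umbilical vein endothelial cells co-cultured with PBMC; sulforhodamine B total-protein staining (0.1% SRB after 10% TCA fixation, absorbance 560 nm) at 96 h in sub-confluent culture. Fitted bidirectionally against DMSO.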

[14] = BSK_SAg_SRB: Viability Assessment in the BioMAP Diversity Plus: SAg Assay (AID 2283096); conditions: primary human HUVEC with PBMC;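 note: cells read one day after compound addition; hits may be either gain or loss of signal compared with DMSO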
In short: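 Endothelial/PBMC primary human co-culture; compound 24 h; fix 10% TCA, stain 0.1% SRB, A560; protein content as cytotoxicity proxy; bidirectional curve fit, DMSO = baseline.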

[15] = biological target: human CYP2A6, CYP2A6 (gene 1548) (UniProt P11509); assay: NVS_ADME_hCYP2A6: NovaScreen (NVS) CYP450-related Enzyme Activity (ADME) Assay for human CYP2A6 (AID 2283099; active = hit-call score of the fitted dose curve at least 0.9, where 1 is the maximum)
In short: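 Compounds screened at 10 uM (duplicate) and, if active, titrated to a 20 uM top concentration against insect-cell-expressed CYP2A6. Loss of fluorescent product signal after 0.5 h, relative to acetonitrile baseline, indicates inhibition.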

[16] = read-out: Monocyte Chemoattractant Protein-1 (MCP1), CCL2 (gene 6347); assay: BSK_SAg_MCP1: BioMAP Diversity Plus: SAg Assay for Monocyte Chemoattractant Protein-1 (MCP1) Biomarker Activity (AID 2283090); conditions: primary human HUVEC with PBMC; actives raise or lower the signal
In short: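 MCP-1 levels in the endothelial–PBMC SAg co-culture were quantified by ELISA at 24 h post-dosing; both increases and decreases versus DMSO scored. Cytotoxicity monitored by SRB total protein in parallel cultures.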

Measured: AC50

Sequence of Tumor necrosis factor (Homo sapiens) (P01375 whole entry, looked up): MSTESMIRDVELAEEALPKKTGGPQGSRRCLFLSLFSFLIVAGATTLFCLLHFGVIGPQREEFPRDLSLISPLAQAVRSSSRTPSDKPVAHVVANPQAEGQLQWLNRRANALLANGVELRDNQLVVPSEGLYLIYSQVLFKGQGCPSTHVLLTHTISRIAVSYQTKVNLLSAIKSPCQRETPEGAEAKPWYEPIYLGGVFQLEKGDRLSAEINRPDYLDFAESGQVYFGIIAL
Sequence of E-selectin (Homo sapiens) (P16581 whole entry, looked up): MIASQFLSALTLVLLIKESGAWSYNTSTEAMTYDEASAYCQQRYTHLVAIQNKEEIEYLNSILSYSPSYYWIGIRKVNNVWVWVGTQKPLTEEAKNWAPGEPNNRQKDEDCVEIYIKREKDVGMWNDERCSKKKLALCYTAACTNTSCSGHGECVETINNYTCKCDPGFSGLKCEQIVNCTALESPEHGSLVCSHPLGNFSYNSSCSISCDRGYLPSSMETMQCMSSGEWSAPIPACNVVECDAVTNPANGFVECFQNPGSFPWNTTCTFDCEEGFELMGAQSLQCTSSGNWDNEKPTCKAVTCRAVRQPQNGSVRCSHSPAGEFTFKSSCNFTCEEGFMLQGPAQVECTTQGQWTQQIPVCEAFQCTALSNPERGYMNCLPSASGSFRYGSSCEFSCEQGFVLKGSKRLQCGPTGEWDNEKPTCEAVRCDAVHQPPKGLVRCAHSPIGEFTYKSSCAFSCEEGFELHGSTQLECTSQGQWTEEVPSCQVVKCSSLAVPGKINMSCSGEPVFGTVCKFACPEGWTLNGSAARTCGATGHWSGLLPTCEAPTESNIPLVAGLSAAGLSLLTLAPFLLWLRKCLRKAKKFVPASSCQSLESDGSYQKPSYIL
Sequence of human CYP2A6, CYP2A6 (gene 1548) (P11509 whole entry, looked up): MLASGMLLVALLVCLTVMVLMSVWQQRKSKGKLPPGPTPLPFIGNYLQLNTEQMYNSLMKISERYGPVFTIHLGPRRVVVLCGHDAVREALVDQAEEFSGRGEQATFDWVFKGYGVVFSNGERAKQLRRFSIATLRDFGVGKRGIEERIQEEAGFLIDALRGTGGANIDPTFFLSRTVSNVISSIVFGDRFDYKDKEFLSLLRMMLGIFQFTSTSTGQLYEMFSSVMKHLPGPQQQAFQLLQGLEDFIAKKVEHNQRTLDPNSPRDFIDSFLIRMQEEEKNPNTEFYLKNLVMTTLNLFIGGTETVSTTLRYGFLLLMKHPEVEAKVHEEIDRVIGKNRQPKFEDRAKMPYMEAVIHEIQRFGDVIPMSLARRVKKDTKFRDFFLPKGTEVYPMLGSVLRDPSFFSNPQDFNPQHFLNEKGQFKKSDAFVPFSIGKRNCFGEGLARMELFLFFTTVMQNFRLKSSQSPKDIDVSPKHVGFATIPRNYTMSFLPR

Oc1c(Cl)c(Cl)c(Cl)c(Cl)c1Cl
inactive: [2] | [4] | [6] | [7] | [9] | [10] | [11] | [12] | [15]
active: [1] 15.1 µM and 26.4 µM | [2] 34.4 µM | [3] 2.92 µM and 30.4 µM | [4] 4.98 µM | [5] 10.2 µM and 25.5 µM | [6] 32.4 µM | [7] 20 µM | [8] 10.2 µM and 14.6 µM | CD38, CD38 (gene 952) 27.7 µM | CD40, CD40 (gene 958) 10.2 µM and 24.1 µM | CD69, CD69 (gene 969) 10.2 µM and 19.8 µM | [9] 27.3 µM | [10] 34.8 µM | [11] 8 µM | [13] 15.8 µM and 26.9 µM | [14] 14.6 µM and 21.8 µM

CCC(C)(CC)c1cc(NC(=O)c2c(OC)cccc2OC)on1
not listed: [15] | [16]
inactive: all other assays above

Cc1ccc(O)c(C)c1
active: [4] 3.27 µM | [8] 4.7 µM
not listed: [15]
inactive: all other assays above

O=C(O)C(F)(F)C(F)(F)C(F)(F)C(F)(F)C(F)(F)C(F)(F)C(F)(F)C(F)(F)F
active: [1] 53.5 µM and 55 µM | [2] 44.1 µM | [3] 47.9 µM and 58.4 µM | [4] 20 µM and 19.9 µM and 14.8 µM | [8] 51.5 µM and 54.3 µM | CD38, CD38 (gene 952) 49.6 µM and 47 µM | CD40, CD40 (gene 958) 30 µM | CD69, CD69 (gene 969) 42.7 µM and 43.5 µM | [12] 44.1 µM and 55.1 µM | [13] 55.2 µM | [14] 51 µM and 55 µM
inactive: [1] | [2] | [3] | [6] | [7] | [8] | CD38, CD38 (gene 952) | CD40, CD40 (gene 958) | CD69, CD69 (gene 969) | [9] | [10] | [11] | [12] | [13] | [14]
